Results reported in PubChem BioAssay AID485314 (National Center for Advancing Translational Sciences (NCATS), 2010).
Values joined by “and” are separate entries in the source; they are usually repeats but may differ in a detail not shown here. Equal entries are not always repeated. Among all 340,000 compounds or so, about 4,500 (1.3%) were called active. Roughly 5% stayed inconclusive and do not appear here. The call rests on the fitted dose curve; in most records, active means well fitted inhibition curve with a large enough effect; inconclusive means small, poorly fitted or top-dose-only effect, or another doubt; inactive means no such curve, though single readings can be large or run the other way. The list comes from a sample in which actives are over-represented; it also holds similar structures and randomly drawn compounds. Some structures have more than one record in an assay (separate samples or runs), and their calls can disagree.

The compounds below were run against DNA polymerase beta (Homo sapiens) (UniProt P06746) (assay: qHTS Assay for Inhibitors of DNA Polymerase Beta). Conditions: Pol beta primer extension/strand displacement, fluorescence kinetic; series mostly up to 114 µM; activity change, negative = inhibition: at the top concentration.
Outline: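 Pol beta (10 nM) was preincubated with compound for 15 min at room temperature. The reaction was then started with 50 nM substrate and read immediately and after a further 10 min at room temperature.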
On the % scale 0 is the no-effect control and ±100 the full control effect; potency means the concentration at half of the fitted maximal effect.

| Structure (SMILES) | activity change, negative = inhibition | Potency |
| --- | --- | --- |
| Clc1ccc(CSc2nncn3c2cc2occc23)cc1 |  | 31.6 µM (active) |
| COc1ccc(OC)c(NC(=O)Cc2cccs2)c1 |  | 50.1 µM (active) |
| Cc1ccc(C)c(NC(=O)CSC2=Nc3ccccc3N=C(c3ccc(F)cc3)C2)c1 | 19.4% (inactive) |  |
| Cn1ccc(=Nc2ccc(NC(=O)c3ccc(N=c4ccn(C)c5ccc([N+](=O)[O-])cc45)cc3)cc2)cc1 |  | 0.355 µM (active) |
| CCOc1ccc(NC(=O)CSc2c3c(nc4ccccc24)CCCC3)cc1 | -1.51% (inactive) |  |
| O=c1cc2nc(-c3ccccc3)nc(SCCOc3ccc(Cl)cc3)n2[nH]1 |  | 20 µM (active) |
| COCCCNc1nc2c(-c3cccc(C)c3)nnn2c2ccc(Cl)cc12 |  | 35.5 µM (active) |
| CC1(C)Cc2c(C#N)c(SCc3nc4ccccc4[nH]3)nc(N3CCOCC3)c2CO1 | 22.2% (inactive) |  |
| O=C(Cc1ccc(F)cc1)N/N=C/c1ccc2c(c1)OCO2 | 90.3% (inactive) |  |
| COc1cc(OC)c(C2C=C(C(=O)O)Nc3ncnn32)cc1OC (centres undefined) | 31.7% (inactive) |  |
| Cc1nn(Cc2ccccc2)c(Cl)c1C(=O)OC1CCOC1=O (centres undefined) | -0.814% (inactive) |  |
| CCOC(=O)c1c(NC(=O)Cc2coc3ccc(CC)cc23)sc2c1CCC2 | 18.5% (inactive) |  |
| O=C(CCCN1C(=O)/C(=C/c2ccccc2)SC1=S)Nc1ccc(O)cc1 | 0.267% (inactive) |  |
| O=C(CSc1ncc(-c2ccccc2)[nH]1)Nc1ccc(F)cc1F | 1.98% (inactive) |  |
| O=C(CSc1ncc(CO)n1Cc1ccc(Cl)cc1)NCc1ccc(F)cc1 | 21.7% (inactive) |  |
| Fc1ccc(-c2ccc(-c3nn4c(-c5ccco5)nnc4s3)o2)cc1 |  | 44.7 µM (active) |
| CCOc1ccc(-n2c(SCC(=O)NCc3ccccc3)nc3n[nH]c(C)c3c2=N)cc1 |  | 25.1 µM (active) |
| CO/N=C(\C(=O)N[C@@H]1C(=O)N2C(C(=O)O)=C(COC(C)=O)CS[C@H]12)c1csc(N)n1 (stereo in doubt) |  | inactive and 25.1 µM (active) |
| COc1ccc(/C=C/C(=O)c2cc(Br)ccc(=O)c2O)cc1 |  | 50.1 µM (active) |
| COc1ccc(C)cc1NC(=O)CCc1c(C)nn(-c2ccc(N3CCOCC3)nn2)c1C | 0.568% (inactive) |  |
| COc1cc(NC(=O)CSc2nc3nc(C)c(Cc4ccc(C)cc4)c(C)n3n2)cc(OC)c1OC | -28.1% (inactive) |  |
| COc1ccc(NC(=O)c2cnc(NS(=O)(=O)c3ccccc3)nc2)cc1 | 5.86% (inactive) |  |
| CC(=O)NC1C(Oc2ccc(C=O)cc2)OC(COC(C)=O)C(OC(C)=O)C1OC(C)=O (centres undefined) |  | 39.8 µM (active) |
| COc1ccccc1CNC(=O)C(=O)NCC(c1cccs1)S(=O)(=O)c1cccs1 (centres undefined) | 9.72% (inactive) |  |

| Structure (SMILES) | activity change, negative = inhibition | Potency |
| --- | --- | --- |
| COc1cccc(CN2CCc3nc(SCC(=O)Nc4ccccc4)[nH]c(=O)c3C2)c1 | 18.1% (inactive) |  |
| CC1CCC2(CC1)N=C(c1ccccc1)C(=O)N2CC(=O)Nc1ccc(F)c(Cl)c1 (centres undefined) | 8.62% (inactive) |  |
| CCSc1ncnc2c(C#N)c3n(c12)CCCCC3 | -0.0615% (inactive) |  |
| Cc1ccc(Nc2c(-c3ccc(N(C)C)cc3)nc3nc[nH]n23)cc1 | 5.92% (inactive) |  |
| CCCN1CCN(C(=O)Cn2ncc3ccccc32)CC1 |  | 12.6 µM (active) |
| CC(C)c1cc(C(=O)N/N=C/C(Br)=C/c2ccccc2)n[nH]1 | -7.2% (inactive) |  |
| COc1cc(OC)cc(C(=O)Nc2cc3nn(-c4ccccc4)nc3cc2Cl)c1 | 4.33% (inactive) |  |
| CCOC(=O)c1c(NC(=O)c2ccc(S(=O)(=O)N(CC)CC)cc2)sc2c1CCCCC2 | -0.222% (inactive) |  |
| CN(C)[C@@H]1C(=O)C(C(N)=O)=C(O)[C@@]2(O)C(=O)C3=C(O)c4c(O)ccc(Cl)c4[C@@H](O)[C@H]3C[C@@H]12 |  | 8.91 µM (active) |
| COc1ccc(-c2cccc(NS(=O)(=O)c3cc(C)c(OC)c(C)c3C)c2)nn1 | 10.4% (inactive) |  |
| CCOc1ccc(NC(=O)C2CCN(C(=O)N3CCOc4ccccc43)CC2)cc1 | 10.2% (inactive) |  |
| CC1CCN(S(=O)(=O)c2ccc3c(ccn3CCC(=O)NCc3ccc(N(C)C)cc3)c2)CC1 | -2.55% (inactive) |  |
| O=C(Nc1ccccc1)c1nnsc1S(=O)(=O)c1ccc(Cl)cc1 |  | 44.7 µM (active) |
| O=C(CC1N=C2c3ccccc3N=C(SCc3ccc(F)cc3)N2C1=O)NCc1cccs1 (centres undefined) | 2.97% (inactive) |  |
| CCc1nnc(NS(=O)(=O)c2ccc(NC(=S)NC(=O)c3cccs3)cc2)s1 | -13.3% (inactive) |  |
| O=C(NC(=S)NC1CCS(=O)(=O)C1)c1cccc([N+](=O)[O-])c1 (centres undefined) | 31.6% (inactive) |  |
| Cc1c(Cl)cccc1NC(=O)C(=O)NCCc1csc2nc(-c3ccccc3F)nn12 | 12.1% (inactive) |  |
| COc1ccccc1NC(=O)C(=O)c1cc(C)n(-c2ccccc2F)c1C | 4.34% (inactive) |  |
| COc1cccc(C(c2c(O)cc(C)n(Cc3ccco3)c2=O)N2CCN(c3ccccc3)CC2)c1 (centres undefined) | 1.76% (inactive) |  |
| Cc1ccc(OCCCC(=O)Nc2ccc(S(=O)(=O)Nc3cc(C)nc(C)n3)cc2)cc1 | 16.7% (inactive) |  |
| Clc1ccccc1CSc1nnc(-c2ccco2)c(-c2ccco2)n1 |  | 4.47 µM (active) |
| CCOc1ccc(NC(=O)C/C(C)=N/NC(=O)Cc2cccs2)cc1 | 31% (inactive) |  |
| CCCCOc1ccc(CNC(=O)c2ccc3c(c2)N(C)C(=O)C2CCCCN32)cc1 (centres undefined) | 7.82% (inactive) |  |
| Cn1c(=O)c2c(-c3ccccc3Br)n(Cc3ccccc3)cc2n(C)c1=O | 0.692% (inactive) |  |

| Structure (SMILES) | activity change, negative = inhibition | Potency |
| --- | --- | --- |
| O=C(Nc1ccc(C(=O)N2CCCCC2)cc1)c1cccc([N+](=O)[O-])c1 | 42.3% (inactive) |  |
| CCOCCCNC(=O)c1cn(CC)c2ccc(S(=O)(=O)N3CCc4ccccc4C3)cc2c1=O | 12% (inactive) |  |
| Cc1ccccc1NC(=O)Cn1cc(C(=O)c2cccs2)c2ccccc21 | -21.9% (inactive) |  |
| Cn1cc(S(=O)(=O)N2CCCCCC2)cc1C(=O)N1CCN(c2ccc(F)cc2)CC1 | 3.17% (inactive) |  |
| CCOc1ccccc1CNC(=O)Nc1cn(CC(C)C)c(=O)c2ccccc12 | 5.13% (inactive) |  |
| Oc1c(C(c2ccc(F)cc2)N2CCN(Cc3ccccc3)CC2)sc2nc(-c3ccco3)nn12 (centres undefined) | -1.89% (inactive) |  |
| CSC1=N/C(=C\C=C\c2cccs2)C(=O)S1 |  | 20 µM (active) |
| CCN(CCCNC(=O)c1cc(Nc2ccc(OC)cc2)nc2ccccc12)c1cccc(C)c1 | 30.8% (inactive) |  |
| O=C(CSc1ccc(-c2ccco2)nn1)NCc1ccc2c(c1)OCO2 |  | 15.8 µM (active) |
| CC(/C=C/C1(O)C(C)CC(=O)CC1(C)C)OC1OC(CO)C(O)C(O)C1O (centres undefined) |  | 28.2 µM (active) |
| COCCNC(=O)CSc1nc(-c2ccccc2)[nH]c1-c1ccc(C)cc1 | 5.82% (inactive) |  |
| Cc1cccc(C2=N/C(=C/c3cccs3)C(=O)O2)c1 | -0.905% (inactive) |  |
| Cc1nc2c(c(C)nn2-c2ccccc2)c(C)c1CCC(=O)NCCc1ccc(Cl)cc1 | 1.97% (inactive) |  |
| COc1ccc(S(=O)(=O)NCC(c2ccc(N(C)C)cc2)N2CCc3ccccc32)cc1OC (centres undefined) | 0.31% (inactive) |  |
| COc1ccc(-n2c(SCC(=O)Nc3ccc(Cl)c(C)c3)nc3n[nH]c(C)c3c2=N)cc1 | -7.34% (inactive) |  |
| Cc1cccc(NC(=O)CN(c2ccc(C(C)C)cc2)S(=O)(=O)c2c(C)nn(C)c2C)c1C | 36.1% (inactive) |  |
| COC(=O)c1cnn(-c2ccc(C(=O)Nc3ccc(OC(F)(F)F)cc3)cc2)c1N | 5.55% (inactive) |  |
| Cc1ccc(-n2ncc3c(=O)n(-c4ccc(C)c(C)c4)c(-c4ccco4)nc32)cc1 | -0.115% (inactive) |  |
| Cc1nn2c(=O)cc(COC(=O)c3ccccc3NC(=O)COc3ccccc3C)nc2s1 | 32.7% (inactive) |  |
| COc1ccccc1NC(=O)CN1C(=O)c2ccccc2Sc2ccc(C(=O)N3CCCC3)cc21 |  | 50.1 µM (active) |
| O=C(COc1ccc(/C=N/NC(=O)c2ccc(O)cc2)cc1)Nc1ccc([N+](=O)[O-])cc1 |  | 2.24 µM (active) |
| COc1ccc(N2CCN(C(=O)COc3ccc4c(C)cc(=O)oc4c3)CC2)cc1 | 0.172% (inactive) |  |
| O=C1c2ccccc2NC(c2ccc(-c3cccc(Cl)c3)o2)N1O (centres undefined) | 1.84% (inactive) |  |
| COc1cc2nc(NCC(C)c3ccccc3)n3nc(-c4ccccc4)nc3c2cc1OC (centres undefined) | 33.3% (inactive) |  |

| Structure (SMILES) | activity change, negative = inhibition | Potency |
| --- | --- | --- |
| CCS(=O)(=O)C1=NSC2=NC(=O)/C(=C\c3cc(C)n(-c4cccc(OC)c4)c3C)C(=N)N21 | -1.06% (inactive) |  |
| O=C(O)c1ccc(Cn2c(SCc3ccc(F)cc3)nc3ccncc32)cc1 | 6.07% (inactive) |  |
| Cc1cc(=O)oc2cc(OCC(=O)Nc3nnc(C4CC4)s3)ccc12 | 0.954% (inactive) |  |
| CC(=O)Nc1cccc(NC(=O)CSc2nccn2Cc2ccc3c(c2)OCO3)c1 | -15.7% (inactive) |  |
| Cc1ccc(/C=C(\C#N)C(=O)Nc2cc(C)ccc2C)cc1 | 0.467% (inactive) |  |
| CCN(CC)c1ccc(NC(=O)Cn2nc3c(cc2=O)CCCC3)c(C)c1 | -15.3% (inactive) |  |
| Cc1cccc(C)c1Nc1nnc(SCC(=O)Nc2sccc2C#N)s1 | -26.1% (inactive) |  |
| COc1ccc(NC(=O)Cn2nnc(C(=O)NCCc3ccc(OC)c(OC)c3)c2N)cc1 | 0.0268% (inactive) |  |
| CC(=O)N1CCc2cc(Br)cc(S(=O)(=O)CCC(=O)NCCc3ccc(Cl)cc3)c21 | 40.7% (inactive) |  |
| COc1cc(C(=O)NCCS(=O)(=O)N2CCN(c3ccccc3)CC2)cc(OC)c1OC | -21% (inactive) |  |
| COc1ccc(CNC(=O)CSCc2nc(-c3ccccc3F)oc2C)cc1 | 0.319% (inactive) |  |
| O=C(CN1CCN(S(=O)(=O)c2cc(Cl)ccc2Cl)CC1)c1ccc(O)c(O)c1 |  | 3.16 µM (active) |
| COc1cccc(-c2nc(CS(=O)(=O)CC(=O)N3CCN(c4cc(C)ccc4C)CC3)c(C)o2)c1 | -0.161% (inactive) |  |
| CC(C)c1ccc2oc(-c3cc(NC(=O)c4cccs4)ccc3Cl)nc2c1 | 1.78% (inactive) |  |
| O=C(OCc1cc(=O)n2nc(C3CC3)sc2n1)c1ccccc1Cl | 15.1% (inactive) |  |
| Cc1cccc(NC(=O)c2nnn(CC(=O)Nc3ccc(C(C)C)cc3)c2N)c1C | 26.7% (inactive) |  |
| COc1ccc(/C=C2/SC(=O)N(CCCCCC(=O)Nc3ccccc3C(=O)O)C2=S)cc1 | 24.4% (inactive) |  |
| CN(C(=O)c1ccc2c(c1)N(Cc1cccc(Cl)c1)C(=O)c1ccccc1S2=O)C1CCCCC1 (centres undefined) | 4.04% (inactive) |  |
| CCc1ccc(NC(=O)Cn2nnc(C(=O)NCc3ccc(OC)cc3)c2N)cc1 | 31.3% (inactive) |  |
| COc1ccc(S(=O)(=O)Nc2cc3c(C(=O)OC(C)C)c(C)oc3c3ccccc23)cc1 | -24.9% (inactive) |  |
| COc1cccc(Cn2c(SCc3ccc(C(=O)N4CCC(C)CC4)cc3)nc3ccncc32)c1 | 0.534% (inactive) |  |
| COc1ccccc1N1CCN(S(=O)(=O)CCNC(=O)COc2ccc(F)cc2)CC1 | 13.5% (inactive) |  |
